Among all 5,500 compounds or so, about 2,000 (36%) were called active. About 18% were inconclusive and are not listed. The list shows a part of the results. Values without a mark were called inactive. Rule as the data show it: active = normalized growth mostly below about 0.91 (no sharp cut-off); inconclusive = no clear call, values can overlap the other calls; inactive = mostly above about 0.92.
Assay: chemical genetic growth profiling, strain panel (AID 1159580);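 also: tested at 20 µM; growth read once vehicle control cultures reached saturation at 30 °C; 1 = growth at the plate median or of vehicle wells; lower values mean less growth of the strain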
Conditions: S. cerevisiae deletion strains, growth OD
[1] = locus YAL040C, strain CLN3, stronger effect = lower value
[2] = locus YCL061C, strain MRC1 (second series), stronger effect = lower value
[3] = locus YDR150W, strain NUM1, stronger effect = lower value
[4] = locus YDR363W, strain ESC2, stronger effect = lower value
[5] = locus YER002W, strain NOP16, stronger effect = lower value
[6] = locus YJR075W, strain HOC1, stronger effect = lower value
[7] = locus YMR263W, strain SAP30, stronger effect = lower value
[8] = locus YMR307W, strain GAS1, stronger effect = lower value
[9] = locus YNL153C, strain GIM3, stronger effect = lower value
[10] = locus YNL175C, strain NOP13, stronger effect = lower value
[11] = locus YNL197C, strain WHI3, stronger effect = lower value
[12] = locus YNL224C, strain SQS1, stronger effect = lower value
[13] = locus YOR083W, strain WHI5 (second series), stronger effect = lower value
[14] = locus YAL013W, strain DEP1, stronger effect = lower value
[15] = locus YNL322C, strain KRE1, stronger effect = lower value
[16] = locus YPL241C, strain CIN2, stronger effect = lower value
[17] = locus YBR229C, strain ROT2, stronger effect = lower value
[18] = locus YDL101C, strain DUN1, stronger effect = lower value
[19] = locus YDL134C, strain PPH21, stronger effect = lower value
[20] = locus YEL061C, strain CIN8, stronger effect = lower value
[21] = locus YGR078C, strain PAC10, stronger effect = lower value
[22] = locus YHR030C, strain SLT2, stronger effect = lower value
[23] = locus YHR087W, strain rtc3, stronger effect = lower value
[24] = locus YJR043C, strain POL32, stronger effect = lower value
[25] = locus YLR039C, strain RIC1, stronger effect = lower value
[26] = locus YLR058C, strain SHM2 (second series), stronger effect = lower value
[27] = locus YLR085C, strain ARP6, stronger effect = lower value
[28] = locus YLR262C, strain YPT6, stronger effect = lower value
[29] = locus YML094W, strain GIM5, stronger effect = lower value
[30] = locus YMR219W, strain ESC1, stronger effect = lower value
[31] = locus YNL298W, strain CLA4 (second series), stronger effect = lower value
[32] = locus YNR030W, strain Alg12, stronger effect = lower value
[33] = locus YOL006C, strain TOP1, stronger effect = lower value
[34] = locus YPL055C, strain LGE1, stronger effect = lower value
[35] = locus YPR135W, strain CTF4, stronger effect = lower value

## O=c1oc(Cl)c(Cl)c2ccccc12
[1]
  normalized growth: 1.03
[2]
  normalized growth: 1
[3]
  normalized growth: 0.991
[4]
  normalized growth: 1
[5]
  normalized growth: 1.02
Locus YGR229C, strain SMI1, stronger effect = lower value
  normalized growth: 0.968
[6]
  normalized growth: 0.998
[7]
  normalized growth: 1
[8]
  normalized growth: 1
[9]
  normalized growth: 0.798 (active)
[10]
  normalized growth: 1.01
[11]
  normalized growth: 1.02
[12]
  normalized growth: 0.923
[13]
  normalized growth: 0.915

## NC(=S)c1ccc[n+]([C@@H]2O[C@@H](COP(=O)([O-])OP(=O)(O)OC[C@H]3O[C@@H](n4cnc5c(N)ncnc54)C(OP(=O)(O)O)[C@H]3O)C(O)C2O)c1 (stereo partly drawn)
[14]
  normalized growth: 1.02
[1]
  normalized growth: 1.03
[2]
  normalized growth: 1.01
[4]
  normalized growth: 1
[5]
  normalized growth: 0.999
[7]
  normalized growth: 0.995
[8]
  normalized growth: 1
[10]
  normalized growth: 1
[11]
  normalized growth: 1.03
[12]
  normalized growth: 1
[15]
  normalized growth: 1.02
[13]
  normalized growth: 0.998
[16]
  normalized growth: 1.01

## Cc1ccc(S(=O)(=O)Oc2cc(=O)n(C)c3ccccc23)cc1
[14]
  normalized growth: 0.95
[17]
  normalized growth: 0.967
[18]
  normalized growth: 0.967
[19]
  normalized growth: 0.945
[3]
  normalized growth: 0.918
[20]
  normalized growth: 0.972
[21]
  normalized growth: 0.955
[22]
  normalized growth: 0.791
[23]
  normalized growth: 0.961
Locus YJL187C, strain SWE1, stronger effect = lower value
  normalized growth: 0.861 (active)
[24]
  normalized growth: 0.961
[6]
  normalized growth: 0.96
[25]
  normalized growth: 0.971
[26]
  normalized growth: 0.952
[27]
  normalized growth: 0.838
[28]
  normalized growth: 0.918
[29]
  normalized growth: 0.952
[30]
  normalized growth: 0.963
[7]
  normalized growth: 0.903
[8]
  normalized growth: 0.622 (active)
[9]
  normalized growth: 0.954
[31]
  normalized growth: 0.916
[15]
  normalized growth: 0.977
[32]
  normalized growth: 0.909
[33]
  normalized growth: 0.808
[34]
  normalized growth: 0.898
[16]
  normalized growth: 0.873
[35]
  normalized growth: 0.666

## Cc1ccc(S(=O)(=O)Oc2ccc(CC#N)cc2)cc1
[14]
  normalized growth: 0.998
[17]
  normalized growth: 0.963
[18]
  normalized growth: 1.02
[19]
  normalized growth: 0.978
[3]
  normalized growth: 0.995
[20]
  normalized growth: 0.976
[21]
  normalized growth: 1.01
[22]
  normalized growth: 0.974
[23]
  normalized growth: 0.953
[24]
  normalized growth: 1.01
[6]
  normalized growth: 0.993
Locus YKL190W, strain CNB1, stronger effect = lower value
  normalized growth: 0.945
[25]
  normalized growth: 0.865
[26]
  normalized growth: 0.977
[27]
  normalized growth: 0.929
[28]
  normalized growth: 0.845
[29]
  normalized growth: 0.956
[30]
  normalized growth: 0.989
[7]
  normalized growth: 0.995
Locus YNL128W, strain TEP1, stronger effect = lower value
  normalized growth: 0.995
[9]
  normalized growth: 1.01
[31]
  normalized growth: 0.977
[15]
  normalized growth: 0.978
[32]
  normalized growth: 0.969
[33]
  normalized growth: 0.971
[34]
  normalized growth: 0.958
[16]
  normalized growth: 0.979
[35]
  normalized growth: 0.863
